# D2 ag-1: activates the human D2 dopamine receptor; activation, % (concentration not given with the values); 360,000 tested, 0.084% active; DiscoveRx PathHunter D2 beta-arrestin, luminescence, 90 min; 100% = 57 uM dopamine signal; in the data active = activation above about 40%; inconclusive = between about 15% and that limit
# Target sequence (P14416 whole entry, looked up): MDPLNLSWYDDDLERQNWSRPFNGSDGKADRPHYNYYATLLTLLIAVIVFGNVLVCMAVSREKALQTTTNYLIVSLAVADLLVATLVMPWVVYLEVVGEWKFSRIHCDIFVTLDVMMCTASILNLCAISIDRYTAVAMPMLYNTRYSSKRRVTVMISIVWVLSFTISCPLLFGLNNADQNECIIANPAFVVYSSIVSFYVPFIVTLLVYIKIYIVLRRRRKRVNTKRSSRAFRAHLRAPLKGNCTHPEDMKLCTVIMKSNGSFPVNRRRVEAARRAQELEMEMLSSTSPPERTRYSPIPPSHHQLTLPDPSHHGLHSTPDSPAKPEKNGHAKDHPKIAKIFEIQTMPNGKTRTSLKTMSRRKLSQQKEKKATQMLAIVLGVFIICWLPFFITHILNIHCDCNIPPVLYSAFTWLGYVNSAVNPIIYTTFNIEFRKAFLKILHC
#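 Agonist mode: compounds alone added to overnight-plated D2 PathHunter cells for 90 min at 37 C, with 57 uM final dopamine (EC100) defining full response. Beta-arrestin recruitment detected by chemiluminescent reagent, read after 1 h at ambient temperature.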
# D2 PAM-1: positive allosteric modulators of human D2 dopamine receptor. potentiation, % (concentration not given with the values). DiscoveRx D2 beta-arrestin cells, luminescence, 90 min; 100% = 57 uM dopamine signal. AID 624464. 360,000 tested, 0.23% active. P14416; in the data active = potentiation above about 50%; inconclusive = mostly about 30% to 49%
#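 D2 cells co-treated with compound plus 50 nM dopamine (EC20) for 90 min at 37 deg C to detect potentiation. Beta-arrestin recruitment was read as enzyme-fragment luminescence after 1 h at ambient temperature. Full response was set by 57 uM dopamine.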
# D2 antag: antagonizes the human D2 dopamine receptor. 340,000 tested, 2% active. HEK293 TREx D2 cells, calcium flux, dopamine EC80. inhibition, % at 10 µM. P14416. AID 485344; in the data active = inhibition above about 30%; inactive = below that, where a call was filed
#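 Measurement of antagonist activity uses fluorescent calcium dye in inducible HEK293 T-REx D2 cells: 10 s baseline, compound addition with 180 s read, EC80 dopamine addition with a further 180 s read.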
# D2 ag-2: activates the human D2 dopamine receptor. HEK293 T-REx D2 cells, calcium flux agonist mode. activation, % at 2 µM. 340,000 tested, 0.53% active. P14416. AID 485358;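 active = activation over 3 SD above normal in the single-dose calcium agonist read, cut at about 30% in these data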
#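 Calcium-flux readout, 1 cycle/sec over 180 s following compound pin transfer, in inducible HEK293 Trex D2 cells (force-coupled); dopamine controls included. Positive calcium responses during this window marked compounds as potential agonists.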
# D2 PAM-2: positive allosteric modulators of human D2 dopamine receptor; P14416; AID 485347; HEK293 T-REx D2, calcium flux, EC20 dopamine potentiation; 340,000 tested, 0.34% active; potentiation, % at 10 µM;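 active = potentiation over 3 SD above the plate norm, cut at about 30% in these data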
#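 Using a no-wash calcium dye in inducible, force-coupled HEK293 Trex cells expressing D2, we tracked fluorescence each second for 180 s after compound, then for 180 s after EC20 dopamine to detect augmented signalling.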
# Hits are given with their value; 0 = inactive; ? = inconclusive; - = not tested or not shown. Shown are actives, neighbours in structure and some others; about 2.4% of the full set was active somewhere.
SMILES,D2 ag-1,D2 PAM-1,D2 antag,D2 ag-2,D2 PAM-2
c1nc(NCC2(N3CCOCC3)CCCCC2)c2ccsc2n1,0,0,0,0,38
Cc1cccn2c(=O)nc(SCC(=O)N3CCCCCC3)nc12,0,0,31,0,0
Cc1ccc(C2CC(c3ccc(Br)cc3)=NN2C(=O)CSC2=NN3CCCC(=O)N=C3S2)cc1 (stereo unspecified),0,0,0,0,33
O=C(CN1CCN(Cc2ccccc2)CC1)N1CCCc2ccccc21,0,0,32,0,0
COc1ccc(-c2noc(-c3ccco3)n2)cc1OC,0,0,0,0,36.2
COc1ccc(CCNC(=O)C(NS(=O)(=O)c2ccc3c(c2)CCN3C(C)=O)C(C)C)cc1OC (stereo unspecified),-,-,0,0,32
COc1ccc(-n2c(O)c(/C=N/NS(=O)(=O)c3ccc(C)cc3)c3ccccc3c2=O)cc1OC,0,0,0,0,0
COc1cccc(OC)c1Oc1ccc(C(F)(F)F)cn1,0,0,66,0,0
CCOC(=O)c1cccc(NC(=O)Cc2ccc(NC(=O)N3CCCCc4ccccc43)cc2)c1,-,-,-,0,0
CCOc1ccc(OCC(=O)NCCS(=O)(=O)N2CCN(c3ccccc3F)CC2)cc1,-,-,-,0,0
CC(C)C(c1nnnn1Cc1ccc(F)cc1)N1CCN(C2CCCC2)CC1 (stereo unspecified),0,0,56,0,0
COc1ccc2ccccc2c1/C=N/Nc1cccc(C(=O)O)c1,0,0,0,0,0
COc1ccccc1Nc1nc(-c2sc(N)nc2C)cs1,0,0,38,0,0
CC12C(=O)N(c3cccc4cccnc34)C(=O)C1C1C=CC2C1 (stereo unspecified),0,0,0,0,0
CC(C)CCNC(=O)CCn1c(=S)oc2ccccc21,0,0,0,0,44
CCn1c(SCC(N)=O)nc2ccccc2c1=O,0,0,37,0,0
O=C(Nc1ccc(S(=O)(=O)N2CCc3ccccc3C2)cc1)C1CCCO1 (stereo unspecified),0,0,0,0,0
COc1ccc(Cn2c(=O)[nH]c3cc(C(=O)NCCC(C)C)ccc3c2=O)cc1,-,-,-,0,0
O=C1/C(=C/c2cccc(Cl)c2)SC(=S)N1CCC(=O)N1CCCCC1CCO (stereo unspecified),0,0,0,0,0
CCN(CC(=O)NC)S(=O)(=O)c1ccc(Br)cc1,0,0,0,0,33.8
CN(C)CCC=C1c2ccccc2CCc2ccccc21,0,0,64,0,0
CC(=O)N1CCc2cc(Br)cc(S(=O)(=O)NCc3ccc(Cl)cc3)c21,0,0,68,0,0
O=C(c1cccc(C(F)(F)F)c1)C1CCCN(C(=O)Cn2cncn2)C1 (stereo unspecified),0,0,0,0,0
COc1ccc(S(=O)(=O)NCc2cccnc2)cc1,0,0,0,0,0
CCCCCN1C(=O)/C(=C/c2c(N3CCc4ccccc4C3)nc3ccccn3c2=O)SC1=S,0,0,-,-,-
SMILES,D2 ag-1,D2 PAM-1,D2 antag,D2 ag-2,D2 PAM-2
COc1ccccc1NC(=O)N1CCCC1C(=O)Nc1nnc(C(C)C)s1 (stereo unspecified),0,0,0,0,0
Cc1ccc(S(=O)(=O)N(C)Cc2ccccc2)cc1C(=O)N1CCCCC1,0,0,0,0,0
COc1ccccc1C(=O)NCCC(=O)NCCOc1ccccc1,0,0,0,0,0
O=[N+]([O-])c1cc(CN2CCN(c3cccc(C(F)(F)F)c3)CC2)c2cccnc2c1O,0,0,36.3,0,0
CCOc1ccc(C2C(C(=O)Nc3ccccc3C)=C(C)Nc3nnnn32)cc1 (stereo unspecified),-,-,-,0,0
O=C(c1ccccc1Br)N1CCC(c2nc3ccccc3o2)CC1,-,-,-,0,0
Cc1nc(NC(=O)c2cc(-n3cnnc3)ccc2Cl)ccc1Br,0,0,30,0,0
CCOc1ccc(-c2nc(SCC(=O)Nc3cc(F)ccc3F)n3[nH]c(=O)cc3n2)cc1,-,-,-,-,0
CCNC(=O)c1ccccc1SCc1ccccc1,0,0,0,0,0
Cc1oc(-c2ccccc2Cl)nc1Cn1c(SCc2cccc(F)c2)nc2cccnc21,-,-,-,0,0
CCOC(=O)c1cc(S(=O)(=O)N2CCN(Cc3ccccc3)CC2)cn1C,0,0,0,0,0
C=CCNC(=S)N1CCN(CCN=CC2=C(O)CC(c3ccc(Cl)cc3)CC2=O)CC1 (stereo unspecified),0,0,0,0,0
O=C(c1cccc(Br)c1)N1CCN(C(=O)c2cccc(Br)c2)CC1,0,0,0,0,35
COc1ccc(-c2cn3nc(SCC(=O)Nc4cccc(C)c4C)ccc3n2)cc1,-,-,-,-,0
CCCCn1cc(S(=O)(=O)c2ccc(CC)cc2)c(=O)c2cc(F)c(N3CCOCC3)cc21,-,-,-,0,0
C=CCn1c(SCC(=O)Nc2ccc(O)cc2)nc2sc(CC)cc2c1=O,0,0,31,0,0
COc1cc(C#Cc2c(-c3cncn3C)n(C)c3ccc(-c4cnc(N5CCOCC5)nc4)cc23)cc(OC)c1,0,0,-,-,-
Cc1ccc(NC(=O)c2ccc(OCc3c(C)noc3C)cc2)nc1,0,0,34.1,0,0
Cc1ccc(C(=O)O/N=C(\N)c2cccnc2)cc1[N+](=O)[O-],0,66,0,0,0
Cc1ccc(-c2nn(-c3ccccc3)cc2CNCc2ccccc2)cc1,0,0,51.0,0,0
Cc1c(C)c2cc(Cl)c(O)c(CN(C)C)c2oc1=O,0,0,35,0,0
C#CCN(C)Cc1ccccc1,0,0,31.9,0,0
O=C(Nc1nc(-c2ccc(S(=O)(=O)N3CCOCC3)cc2)cs1)c1ccccc1,0,?,0,0,32.6
COc1ccc(N(C)S(=O)(=O)c2cccc(C(=O)NCC(c3cccs3)N(C)C)c2)cc1 (stereo unspecified),0,0,46.1,0,0
Cc1cc(CN2CCC(n3nccc3NC(=O)c3ccccc3Cl)CC2)cc(C)c1O,0,0,55,0,0
SMILES,D2 ag-1,D2 PAM-1,D2 antag,D2 ag-2,D2 PAM-2
Cn1cccc1/C=N/n1c(-c2ccco2)n[nH]c1=S,0,0,0,0,0
NC(=O)c1ccc(N=Cc2c(O)ccc3ccccc23)cc1,0,0,-,-,-
CCN1CCN(C(=O)C2c3cc(OC)c(OC)cc3C(=O)N(C)C2c2ccc(SC)cc2)CC1 (stereo unspecified),0,0,0,0,46
CC1CCc2cc(F)ccc2N1S(=O)(=O)c1ccc(Cl)nc1 (stereo unspecified),0,0,35.4,0,0
COc1ccc(OCc2cc(C(=O)N3CCCC(CO)C3)no2)c2ccccc12 (stereo unspecified),0,74,0,0,0
Cc1ccc(C2C3=C(CC(C)(C)CC3=O)Nc3n[nH]c(C)c32)cc1 (stereo unspecified),0,0,0,0,0
O=C(Cc1ccc(F)cc1)NCCS(=O)(=O)N1CCN(c2ccccc2)CC1,?,0,46,0,0
CC(NCC(O)c1ccc([N+](=O)[O-])cc1)C12CC3CC(CC(C3)C1)C2 (stereo unspecified),0,0,38,0,0
